JMJD2A Tudor inh: qHTS Assay for Inhibitors of JMJD2A-Tudor Domain; AlphaScreen JMJD2A-Tudor / H3K4me3 peptide binding; Lysine-specific demethylase 4A (Homo sapiens), O75164; actives 4.4% (n = 390,000); Potency, µM (series often up to 114 µM), inactives show at the highest dose activity change, negative = inhibition, hits mostly inhibitors; further: on the % scale 0 is the no-effect control and ±100 the full control effect; nearly all actives have a fitted effect of over 50% in size
G9a inh: qHTS Assay for Inhibitors of Histone Lysine Methyltransferase G9a. G9a H3K9 monomethylation, AlphaScreen, 2 h. Potency, µM (highest dose often 102 µM), inactives show top-dose activity, negative = inhibition, most hits filed as inhibitors. AID 504332, 2011. Histone-lysine N-methyltransferase EHMT2 (Homo sapiens), Q96KQ7. actives 8.8% (n = 350,000); further: on the % scale 0 is the no-effect control and ±100 the full control effect; nearly all actives have a fitted effect of over 75% in size
Target sequence (Q96KQ7 913-1193 limits assumed): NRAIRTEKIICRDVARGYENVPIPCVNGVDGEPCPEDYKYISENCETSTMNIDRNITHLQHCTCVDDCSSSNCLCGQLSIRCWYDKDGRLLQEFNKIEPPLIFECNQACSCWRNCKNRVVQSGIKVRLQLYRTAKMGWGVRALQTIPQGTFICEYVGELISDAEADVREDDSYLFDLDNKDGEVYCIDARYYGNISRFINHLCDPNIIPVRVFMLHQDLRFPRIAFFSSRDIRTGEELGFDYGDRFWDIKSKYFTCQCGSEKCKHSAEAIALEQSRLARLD
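Using a bead-based AlphaScreen, monomethylated H3K9 product from 2 h room-temperature reactions (G9a 20 nM, peptide 500 nM, SAM 20 uM) was detected with 0.5 ug/mL rabbit anti-H3K9me1 antibody.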
Sfp inh: qHTS Assay for Inhibitors of Bacillus subtilis Sfp phosphopantetheinyl transferase (PPTase); Biochemical Sfp PPTase activity, qHTS; Potency, µM, for the others: largest response in the series, negative = inhibition, usual class: inhibitors; actives 3.5% (n = 310,000);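 further: the enzyme is Sfp with the accession as filed and its product quenches rhodamine fluorescence; 0% = enzyme reaction without inhibitor and -100% = no enzyme wells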
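Fluorescence-quenching assay: 15 nM Sfp-PPTase preincubated 15 min at room temperature with compound, then 5 uM rhodamine-CoA and 12.5 uM BHQ-2-labelled YbbR peptide added. Fluorescence (ex 525/em 598 nm) read at start and after 30 min; difference gives rate.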
BAZ2B block: qHTS Assay for Inhibitors of BAZ2B; actives 4.4% (n = 360,000); Potency, µM (series often up to 114 µM), inactives show top-dose activity change, negative = inhibition, hits mostly inhibitors; AlphaScreen BAZ2B-H3K14Ac peptide displacement; AID 504333, 2011; further: on the % scale 0 is the no-effect control and ±100 the full control effect; nearly all actives have a fitted effect of over 60% in size
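BAZ2B (50 nM) with biotin-H3(5-23)K14Ac peptide (50 nM) in PBS pH 7.4, 0.01% Tween-20, preformed 30 min, then compound 30 min at room temperature; top concentration 110uM. AlphaScreen streptavidin donor/nickel chelate acceptor beads (10 ug/mL final), 20 min dark, signal read.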
HP1b chromo inh: HTS for Inhibitors of HP1-beta Chromodomain Interactions with Methylated Histone Tails | Chromobox protein homolog 1 (Homo sapiens), P83916 | AlphaScreen HP1-beta / biotin-H3K9me3 peptide binding | Potency, µM (doses to about 114 µM), for the others: top-dose activity change, negative = inhibition, most hits filed as inhibitors | actives 0.56% (n = 390,000); further: nearly all actives have a fitted effect of over 70% in size
Target sequence (P83916 whole entry, looked up): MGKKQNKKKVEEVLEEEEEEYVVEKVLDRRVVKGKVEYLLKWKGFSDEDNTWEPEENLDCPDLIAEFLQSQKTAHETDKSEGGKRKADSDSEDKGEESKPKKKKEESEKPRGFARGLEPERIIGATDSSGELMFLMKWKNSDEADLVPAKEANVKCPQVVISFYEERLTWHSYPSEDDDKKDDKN
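Compound inhibition of the preformed complex between 50 nM HP1-beta and 50 nM biotinylated H3K9me3 peptide was read by AlphaScreen. Buffer was PBS pH 7.4 with 0.01% Tween-20. Incubations ran 30 min at room temperature, with 10 ug/mL donor/acceptor beads.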
PLK1 PBD block: qHTS for Inhibitors of PLK1-PDB (polo-like kinase 1 - polo-box domain): Primary Screen. Serine/threonine-protein kinase PLK1 (Homo sapiens), P53350. Plk1 PBD binding of FITC phosphopeptide, fluorescence polarization. Potency, µM, without a hit: max response, negative = inhibition, most hits filed as inhibitors. actives 2.8% (n = 360,000); further: series mostly up to about 57 µM; on the % scale 0 is the no-effect control and ±100 the full control effect; nearly all actives have a fitted effect of over 65% in size
Active calls of the source: *; ? = inconclusive; nt = not tested or not shown; [ ] = dose if it differs, or a comment. The list is not random: actives were taken first. Their share in the collection is about 12%. The call rests on the fitted dose curve; in most records, active means well fitted curve in the direction sought with a large enough effect; inconclusive means small, poorly fitted or top-dose-only effect, or another doubt; inactive means no such curve, though single readings can be large; an effect the other way counts as inactive or inconclusive. Potency means the concentration at half of the fitted maximal effect.

SMILES	JMJD2A Tudor inh	G9a inh	Sfp inh	BAZ2B block	HP1b chromo inh	PLK1 PBD block
COc1ccc(NC(=O)c2cc(C3CC3)nc3c2cnn3C(C)C)cc1OC	-27%	14%[12.7 µM]	nt	-32%	23%	-11%
COc1cccc(NC(=O)COC(=O)c2ccc(S(=O)(=O)NCc3ccco3)cc2)c1	35µM*	-4%[12.7 µM]	7%	?	-28%	-21%
O=C(Nc1ncnc2nc[nH]c12)c1ccccc1	3%	nt	nt	nt	36%	nt
Nc1ccc(-c2ccc(N)c(C(=O)O)c2)cc1C(=O)O	-25%	?	-7%	-11%	11%	-15%
Cc1cc(Cl)c(C(=O)Nc2cccc(C(F)(F)F)c2)c(C)n1	?	45µM*	?	?	10%	-10%
CCN(CC)/C(Sc1ccccc1)=C(\C(Cl)=C(Cl)Cl)[N+](=O)[O-]	-34%	?	3%	50µM*	-16%	?
COC(=O)c1ccccc1NC(=O)CCS(=O)(=O)c1ccc(Br)s1	11%[57.1 µM]	22%[59 µM]	1%	5%	24%	-13%
O=S(=O)(c1cccc2nsnc12)N1CCOCC1	3%	1%	3%	-8%	22%	-1%
CCc1nnc2n1N=C(c1cccc([N+](=O)[O-])c1)CS2	-21%	14%[59 µM]	-4%	-22%	41%	-5%
O=c1[nH]c2cnn(-c3ccccc3)c2c(=O)n1O	56µM*	nt	nt	nt	14%	-8%
O=C(C1CCCO1)N1CCN(S(=O)(=O)c2ccccc2)CC1 (stereo not given)	-11%	?	9%	-4%	48%	-8%
CCN1CCC(N2CCN(c3ccc(Cl)cc3)CC2)CC1	-4%	2%[59 µM]	14%	-5%	19%	-6%
COc1cc2nc(N(CCCN(C)C)C(=O)c3ccc(S(=O)(=O)N(C)C4CCCCC4)cc3)sc2cc1OC	-35%	45µM*	nt	-29%	-15%	-2%
COc1ccc2ccccc2c1CN1CCN(C)CC1	28%	-30%[59 µM]	1%	-29%	25%	-2%
COC(=O)CN1C(=O)[C@H]2[C@@H](c3ccc(C)o3)N3C(=O)CN(CC4CC4)C(=O)[C@@]3(C)[C@H]2C1=O	-29%	50µM*	?	-6%	44%	-12%
Cc1oc(-c2ccccc2)cc1C(=O)Nc1cccc(/C=C\C(=O)O)c1	-22%	45µM*	-2%	-35%	12%	-23%
O=C(O)CC(NC(=O)C12CC3CC(CC(C3)C1)C2)c1cc([N+](=O)[O-])ccc1Cl (stereo not given)	56µM*	-15%	-17%	-38%	-1%	?
Cc1ccc(-c2csc3nc(SCC(=O)Nc4ccc(Cl)c(C(=O)O)c4)[nH]c(=O)c23)cc1	-28%	28µM*	-14%	?	0%[57 µM]	?
CC1(C)CC(=O)C(C(=O)C2CCN(S(=O)(=O)c3ccccc3)CC2)C(=O)C1	100µM*	-28%	5%	-9%	12%	-5%
COc1ccc(N(C(=O)c2snc(C(N)=O)c2N)C(CC(C)C)C(=O)NCC2CCCO2)cc1 (stereo not given)	-12%	-7%	16%	3%	36%	1%
Cc1cc(N2CC(C)OC(C)C2)nc2ccccc12 (stereo not given)	-19%	37%	7%	14%	4%	27µM*
O=C(COc1ccc2c(c1)OCO2)Nc1nnc(Cc2ccccc2)s1	-16%	18µM*	-91%	-9%	?	24µM*
Cc1ccc(S(=O)(=O)NCCCNS(C)(=O)=O)cc1	-1%	11%[59 µM]	16%	13%	35%	-2%
C[N+]1(C2CCC3CCCC2C3O)CCCCC1 (stereo not given)	20µM*	?	-16%	-12%	7%	-11%
Cc1ccc(C2c3c(oc4ccc(Cl)cc4c3=O)C(=O)N2CCCN2CCOCC2)o1 (stereo not given)	nt	?	-29%	-36%	nt	nt
SMILES	JMJD2A Tudor inh	G9a inh	Sfp inh	BAZ2B block	HP1b chromo inh	PLK1 PBD block
CCOC(=O)c1cccc(NC(=O)CCc2nnc3ccc(N4CCN(C)CC4)nn23)c1	-32%	9%	13%	-2%	20%	24µM*
Cc1ccc(Cl)c(OCCN2CCCC(C)C2)c1 (stereo not given)	18µM*	13µM*	-15%	?	?	-14%
Cc1ccccc1C(=O)NCCNC(=O)c1ccccn1	-8%	17%	15%	0%	9%	-19%
CC(=O)N1CCN(C(=S)c2ccc([N+](=O)[O-])cc2)CC1	?	22µM*	-10%	-2%	-6%	?
O=C(COc1ccccc1F)Nc1nnc(-c2ccncc2)s1	20µM*	71µM*	-9%	-34%	21%	-15%
O=C(N/N=C(\Cc1ncc[nH]1)c1ccccc1)c1ccccc1	nt	5%[59 µM]	19%	-1%	nt	nt
COc1cc(C(=S)N2CCOCC2)ccc1OC(=O)c1ccccc1[N+](=O)[O-]	?	nt	-15%	-12%	-13%	-23%
CCC(=O)NNC(=O)CCC(=O)Nc1ccc(C)cc1C	-19%[11.4 µM]	15%	11%	-10%	-9%	24µM*
COc1cccc(N(C(=O)c2cccs2)c2nc3ccccc3s2)c1	0%	-24%[12.7 µM]	-1%	2%	21%	-3%
Cc1csc(=O)n1CCC(=O)OCC(=O)NNC(=O)c1ccc(Cl)cc1	-14%	45µM*	nt	-1%	17%	?
CC1CCN(CCCOc2ccc(Cl)cc2Br)CC1	20µM*	20µM*	6%	?	?	-1%
CS(=O)(=O)c1ccc(Cl)c(NC(=O)Cc2ccccc2F)c1	22µM*	-33%	16%	-3%	-20%	27µM*
COc1ccc(NC(=O)c2c(NC(=O)c3ccncc3)sc3c2CCC(C(C)(C)C)C3)cc1 (stereo not given)	-35%	?	nt	-14%	16%	nt
CCOC(=O)c1cccc(NC(=O)c2cc3cc4ccc(C)cc4nc3s2)c1	?	13µM*	nt	-12%	-13%	nt
O=C(COc1ccccc1)Nc1ccc(S(=O)(=O)N2CCCCCC2)cc1	-4%	-5%[12.7 µM]	17%	3%	15%	-3%
Cc1[nH]c2ccccc2c1C(C#N)(C#N)C1C(=O)c2ccccc2C1=O	13µM*	-111%[12.7 µM]	?	7.9µM*	11µM*	?
Cc1nn(-c2ccccc2)c(Cl)c1C1C(C#N)=C(N)Oc2c1c(C)nn2-c1ccccc1 (stereo not given)	?	nt	0%	?	-5%	-27%
O=C1c2ccccc2C(=O)N1C1CCCCC1	-1%	8%	-9%	-6%	83%	-3%
COc1ccc(-c2nnc(SCC(=O)Nc3ccc(C)c(Cl)c3)nc2-c2ccc(OC)c(OC)c2)cc1OC	-23%	-23%[59 µM]	nt	-14%	49%	nt
COc1ccccc1NS(=O)(=O)c1cc(NC(=O)C2CCCC2)ccc1N1CCOCC1	?	8.9µM*	20µM*	-27%	?	15µM*
